# Several values for one entry are separate records, joined by “and”; a condition that tells them apart may be missing. Identical values can stand only once. For some assays here: Potency and affinity values are given separately. The source holds several records for some structures; these can differ, active in one and inactive in another. Activity calls are given as the source filed them. Cut-off read from the data, not from the text of the source, unless noted: active = parasite load remaining mostly below about 12% (no sharp cut-off); inactive = mostly above about 10%. Bridge positions count the residues as written; N and C are the ends. Square brackets hold non-standard residues; d marks the D form. Peptide text beside a SMILES is read from it. * marks the point of attachment. ξ: configuration not given here. ξDab(CH2SO3H) = NC(CCNCS(=O)(=O)O)C(=O)O; Heptanoyl(6-Me) = CC(C)CCCCC(=O)*; Dab = NCC[CH](N)C(=O)O
# Experiments:
# [1] = blockers of polyQ-driven CASP3 activation – cell-based (AID 1583); settings: polyglutamine-induced caspase-3 activation, cell assay; stronger effect = higher value;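 tested at 10 µM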
# [2] = yeast 75Q aggregation reduction – 75Q-TubU reporter (AID 1593); settings: Yeast 75Q polyglutamine aggregation reporter
# [3] = restoration of touch response, mutant HTT neurons – whole organism, C. elegans mechanosensory neurons, N-terminal huntingtin (AID 1599); settings: C. elegans polyQ-huntingtin mechanosensory neurons, stronger effect = higher value
# [4] = blockers of cytochrome c efflux from mitochondria – biochemical, purified mitochondria (AID 1603); settings: stronger effect = lower value;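 note: mouse liver mitochondria challenged with calcium chloride; signal normalized to the plate average as 100%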
# [5] = polyglutamine aggregate formation blockers (AID 1604); settings: polyglutamine-induced protein aggregation inhibition assay; stronger effect = higher value; tested at 2.5 µM
# [6] = glutamate transport activators, MN-1 cells, MN-1 cell line (AID 1612); settings: MN-1 motor neuron cells, stronger effect = higher value;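 note: tested at 1 µM final; 0% = mean of DMSO vehicle wells on each plate; positive means more glutamate uptake than control and negative means less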
# [7] = GFP-Q80 aggregate reduction, neuronal-like cells, cell-based, NGF-treated PC12, GFPQ80 (AID 1614); settings: PC12 NGF-treated GFP-polyQ80 inclusion reduction;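 note: lower means fewer inclusions and 0 means no inclusions at all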
# [8] = 75Q-TubH aggregate inhibition, S. cerevisiae, yeast (AID 1616); settings: S. cerevisiae 75Q-TubH polyglutamine aggregation suppression; stronger effect = higher value
# [9] = P. berghei load reduction in hepatocytes – cell-based, HepG2, luciferase luminescence, HepG2 viability, primary screen (AID 624349);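 note: 100% = mean of DMSO negative control wells on the same plate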; settings: P. berghei liver stage in HepG2, luciferase luminescence, concentration not given here; parasite load remaining: stronger effect = lower value; viability: measured here: HepG2 viability without parasites
# [10] = EMT-state selective cytotoxicity in co-culture – imaging, PC-3E GFP, TEM4-18 mCherry, primary screen (AID 1345086;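 active = compounds killing one labelled cell type while sparing the other, by normalised counts and ratio limits, not self-fluorescent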;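 for all read-outs here: cells exposed to compound for 72 h before imaging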;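 for red/green cell ratio (normalised): normalised mesenchymal count divided by normalised epithelial count so high means epithelial killing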); settings: PC-3E GFP / TEM4-18 mCherry co-culture, imaging cell counts, at 1 µM; for red/green cell ratio (normalised): actives lie on both sides, counts scaled to control wells, 1 = unselective
# [11] = viability loss with induced miR-34 in A549 – imaging, A549 dox-inducible miR-34, nuclei and caspase counts, primary screen (AID 1347080;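 active = compounds whose cell count with miR-34 switched on is under 0.7 times the count with it off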); settings: A549 miR-34 inducible, Hoechst nuclei count, 48 h
# [12] = measured here: epithelial PC-3E GFP cell survival
# [13] = measured here: mesenchymal TEM4-18 mCherry cell survival
# [14] = stronger effect = lower value, cell number ratio, induced over uninduced
# [15] = measured here: relative caspase fold change +Dox/-Dox
# [16] = measured here: total cells with miR-34 induction, stronger effect = lower value
# [17] = measured here: total cells without miR-34 induction
Compound,inhibition [1] [%],score [2],rescue above control [3],cytochrome c release ratio [4],inhibition of aggregation [5] [%],glutamate uptake change [6] [%],inclusion score [7],aggregation suppression score [8],parasite load remaining [9],viability [9],red/green cell ratio (normalised) [10],"normalised cell number [10, 12]","normalised cell number [10, 13]","fold change [11, 14]","fold change [11, 15]","cell count [11, 16]","cell count [11, 17]"
CO[C@@H]1[C@@H](O[C@@H]2O[C@H](C)[C@@H](O[C@H]3C[C@@](C)(O)[C@H](O)[C@H](C)O3)[C@H](N(C)C)[C@H]2O)[C@@H](CC=O)C[C@@H](C)[C@@H](O[C@H]2CC[C@H](N(C)C)[C@@H](C)O2)/C=C/C=C/C[C@H](C)OC(=O)C[C@H]1O,7.63,1.61,24.9,1.41,50.8,-5.09,2,1.01,143% (inactive) and 69.7% (inactive),83.9% and 197%,0.86 (inactive),1.23,1.05,0.795 (inactive),4.68,10300,12900
O=C1O[C@@H](CO)[C@H](O)[C@@H](O)[C@@H]1O,-15.4,1.29,7.61,0.98,50.7,-5.06,2,1.09,176% (inactive) and 30.6% (inactive),83.8% and 96.7%,1.05 (inactive),0.98,1.02,0.946 (inactive),2.61,12000,12600
CC1(C)C2CC[C@]3(C)C(C(=O)C=C4[C@@H]5C[C@@](C)(C(=O)O)CC[C@]5(C)CC[C@]43C)[C@@]2(C)CC[C@@H]1OC(=O)CCC(=O)O (some centres not stated),59.3,2.57,-3.48,3.47,66.7,-2.75,,1.68,124% (inactive) and 24.9% (inactive),99.6% and 85.2%,0.99 (inactive),1.01,1,0.887 (inactive),2.9,10800,12200
C#C[C@]1(O)CCC2C3CCC4=Cc5oncc5C[C@]4(C)C3CC[C@@]21C (some centres not stated),10.9,1.04,5.61,1.19,69.1,-6.15,,0.874,83.8% (inactive) and 19.9% (inactive),69% and 89.7%,1.05 (inactive),1.19,1.26,0.952 (inactive),2.2,9590,10100
C=C[C@H]1CN2CC[C@H]1C[C@@H]2[C@H](O)c1ccnc2ccc(OC)cc12,-2.2,1.5,-7.29,0.97,9.09,13.1,,1.58,68.2% (inactive) and 15.1% (active),72.3% and 81.3%,1.16 (inactive),1.05,1.21,0.948 (inactive),2.86,10900,11500
CCC(C)C1NC(=O)C(CCNCS(=O)(=O)O)NC(=O)C(NC(=O)C(CCNCS(=O)(=O)O)NC(=O)C(NC(=O)C(CCNCS(=O)(=O)O)NC(=O)CCCCC(C)C)C(C)O)CCNC(=O)C(C(C)O)NC(=O)C(CCNCS(=O)(=O)O)NC(=O)C(CCNCS(=O)(=O)O)NC(=O)C(C(C)CC)NC1=O (configuration not stated) ({Heptanoyl(6-Me)}-[ξDab(CH2SO3H)]T[ξDab(CH2SO3H)][Dab][ξDab(CH2SO3H)]II[ξDab(CH2SO3H)][ξDab(CH2SO3H)]T; lactam 4-C; configuration not given here),16.7,0.3,0,1.4,59.3,-9.16,,0.253,124% (inactive) and 57.4% (inactive),68.9% and 92.3%,1.41 (inactive),1.02,1.44,0.942 (inactive),0.679,11200,11900
Cn1nnnc1SCC1=C(C(=O)O)N2C(=O)C(NC(=O)C(O)c3ccccc3)C2SC1 (configuration not stated),15.1,1.62,-1.89,1.02,39.4,14.2,2,1.25,39.2% (inactive),86%,0.9 (inactive),1.03,0.93,0.886 (inactive),4.15,11200,12600
CN1CCN(CCC=C2c3ccccc3Sc3ccc(S(=O)(=O)N(C)C)cc32)CC1,35.1,0.75,18.8,2.01,76,-21.1,,0.481,192% (inactive) and 47.1% (inactive),71.3% and 85.4%,1.07 (inactive),0.83,0.89,0.878 (inactive),3.25,9700,11100
CC1(C)O[C@@H]2CC3C4CCC5=CC(=O)C=C[C@]5(C)[C@@]4(F)[C@@H](O)C[C@]3(C)[C@]2(C(=O)CO)O1 (some centres not stated),7.99,0.99,-3.95,1.15,85.2,20.7,2,1.19,187% (inactive) and 62.4% (inactive),64.4% and 84.9%,1.43 (inactive),0.86,1.23,0.787 (inactive),3.14,6650,8440
C[C@]12CCC(=O)C=C1CCC1C2[C@@H](O)C[C@@]2(C)C1CC[C@]2(O)C(=O)COC(=O)CCC(=O)O (some centres not stated),7.51,1.55,-3.62,1.58,37.2,-0.65,2,1.36,137% (inactive) and 66.7% (inactive),78.6% and 93.3%,1.43 (inactive),0.86,1.23,0.766 (inactive),0.842,7240,9450
CC12CCC3C(=CCc4cc(O)ccc43)C1CCC2=O (configuration not stated),-18.1,0.86,0.8,0.66,84.7,1.39,,0.518,112% (inactive) and 14% (inactive),72.6% and 110%,1.28 (inactive),1.14,1.45,0.897 (inactive),0.851,11100,12400
CC(=O)[C@H]1CCC2C3CCC4=CC(=O)CC[C@]4(C)C3CC[C@@]21C (some centres not stated),41.6,0.59,3.59,1.24,84.5,-1.48,,0.333,49.3% (inactive) and 27.2% (inactive),66.1% and 99.4%,0.96 (inactive),1.15,1.11,0.856 (inactive),1.4,9840,11500

# Source: PubChem BioAssay
